# In the library only some 11% were active in any assay of this set; here they are far more common.
# HPGD block – inhibitors of human 15-hydroxyprostaglandin dehydrogenase (HPGD); 150,000 tested, 4.3% active; Potency, µM, without a hit: top-dose activity change, negative = inhibition, most hits filed as inhibitors; purified HPGD, NADH fluorescence kinetic, PGE2 substrate; P15428; further: potency means the concentration at half of the fitted maximal effect
#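 NADH formation kinetics: reaction with 30 uM PGE2 and 1 mM NAD+ (final), 20 nM enzyme, Tris-HCl pH 8 with Tween 20, after 15 min compound preincubation at room temperature. Fluorescence change, last versus first of five reads.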
# ALDH1A1 inh – blocks purified human ALDH1A1 activity. Potency, µM (highest dose often 75.3 µM), for inactives: at the highest dose activity, negative = inhibition, hits mostly inhibitors. AID 1030. 220,000 tested, 7.3% active. Purified ALDH1A1, NADH fluorescence, propionaldehyde substrate. P00352;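 further: potency means the concentration at half of the fitted maximal effect; plate controls were no enzyme wells and a reference inhibitor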
# ALOX12 inhib – 12-hLO (ALOX12) enzyme inhibition. 150,000 tested, 0.12% active. Potency, µM (doses to about 57.1 µM), for inactives: at the highest dose activity change, negative = inhibition, actives largely listed as inhibitors. purified 12-hLO, xylenol orange hydroperoxide absorbance. P18054; active means well fitted curve in the direction sought with a large enough effect; inconclusive means small, poorly fitted or top-dose-only effect, or another doubt; inactive means no such curve, though single readings can be large; an effect the other way counts as inactive or inconclusive; further: potency means the concentration at half of the fitted maximal effect; nearly all actives have a fitted effect of over 55% in size
# Target sequence (P18054 whole entry, looked up): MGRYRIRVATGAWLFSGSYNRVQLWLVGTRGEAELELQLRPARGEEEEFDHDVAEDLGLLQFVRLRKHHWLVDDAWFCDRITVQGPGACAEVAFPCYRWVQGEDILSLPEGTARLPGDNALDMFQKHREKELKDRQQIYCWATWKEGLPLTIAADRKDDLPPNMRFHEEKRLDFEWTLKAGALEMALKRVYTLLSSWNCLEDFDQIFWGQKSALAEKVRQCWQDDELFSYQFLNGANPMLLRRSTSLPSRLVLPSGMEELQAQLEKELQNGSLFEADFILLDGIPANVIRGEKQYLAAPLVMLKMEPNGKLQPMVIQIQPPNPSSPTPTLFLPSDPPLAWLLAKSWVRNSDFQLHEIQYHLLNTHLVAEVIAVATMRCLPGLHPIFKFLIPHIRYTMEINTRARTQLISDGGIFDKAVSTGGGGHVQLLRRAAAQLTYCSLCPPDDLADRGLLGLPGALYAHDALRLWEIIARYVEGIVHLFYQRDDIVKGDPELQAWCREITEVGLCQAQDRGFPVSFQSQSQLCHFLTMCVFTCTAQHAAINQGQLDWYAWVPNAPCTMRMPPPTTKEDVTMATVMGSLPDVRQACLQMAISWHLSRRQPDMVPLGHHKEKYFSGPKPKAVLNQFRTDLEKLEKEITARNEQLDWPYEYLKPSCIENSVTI
#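 150 nM 12hLO, 25 mM Hepes pH 7.0 + 0.01% Triton X-100; cpd preinc 15 min RT; 40 uM arachidonic acid, 30 min RT; Fe-XO 30 min; A573/A405 ratio as read-out.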
# PNC assembly inh – blocks assembly of the perinucleolar compartment | PC3M PTB-GFP, PNC prevalence imaging, 16 h; hits give low values | activity change (PNC), negative = inhibition, % at 10 µM | 140,000 tested, 3.1% active;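 active means readout at or below -70, meaning at least 70% loss of cells showing the perinucleolar compartment, a nuclear body marking cancer cells; inconclusive means readout between -30 and a set limit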;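 further: plate controls were DMSO wells for no effect and camptothecin positive control wells for full effect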
#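 Compounds are pinned in duplicate onto adhered PC3M cells stably expressing GFP-tagged PTB and incubated 16 h at 37 C. Cells are then fixed, nuclei stained with Hoechst, and PNC-positive cells counted.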
# IMPase cell inh – IMPase inhibition in cells; P97697; CHO-M1 cells, IP1 accumulation, HTRF TR-FRET ratio; inhibition (IP1 accumulation), % at 46.1 µM; 120,000 tested, under 10 active; AID 901; active means well fitted curve in the direction sought with a large enough effect in the signal ratio, not every such curve was filed as active; inconclusive means small, poorly fitted or top-dose-only effect, or a change in a side signal; inactive means no such curve, though single readings can be large or run the other way; the % refers to the signal ratio;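 further: cells stimulated with carbachol in lithium chloride buffer; plate controls were DMSO basal wells for no effect and reference inhibitor wells for full effect; higher means more IMPase inhibition seen as more IP1 and lower FRET ratio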
#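 The IP-One HTRF competitive assay in carbachol-stimulated CHO-M1 cells quantifies cellular IP1. Compounds spanned up to 46 uM final, and activity is expressed as AC50 from concentration-response fits of the ratio and donor data.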
# IMPase Li cell – membrane-permeable IMPase blocker, potentiated with lithium | CHO-M1 cells, IP1 TR-FRET (IP-One), carbachol + lithium | Potency, µM (titrated, usually from 59.4 µM), inactives show at the top dose activity, negative = IMPase inhibition, most hits filed as inhibitors | 210,000 tested, 0.35% active | AID 1457; active means well fitted curve in the direction sought with a large enough effect; inconclusive means small, poorly fitted or top-dose-only effect, or another doubt; inactive means no such curve, though single readings can be large; an effect the other way counts as inactive or inconclusive;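 further: IP1 builds up when IMPase is blocked and the TR-FRET signal falls; potency means the concentration at half of the fitted maximal effect; plate controls were basal vehicle for no effect and high inhibitor control for full effect; nearly all actives have a fitted effect of over 50% in size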
#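 Lithium-sensitised IP1 accumulation assay; M1-expressing CHO cells treated 30 min at 37C with compound. Competitive antibody detection by time-resolved FRET followed a 10 min room-temperature lysis step.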
# The depositor's hits bear a star; ? = inconclusive; nt = no result given; [ ] = another dose, or the depositor's remark. Unless noted, the call rests on the fitted dose curve; in most records, active means well fitted inhibition curve with a large enough effect (not every such curve was filed as active); inconclusive means small, poorly fitted or top-dose-only effect, or another doubt; inactive means no such curve, though single readings can be large or run the other way. Unless noted, on the % scale 0 is the no-effect control and ±100 the full control effect.
SMILES,HPGD block,ALDH1A1 inh,ALOX12 inhib,PNC assembly inh,IMPase cell inh,IMPase Li cell
Cc1ccc(SCN2CCCCC2)cc1 (tested in a mixture with another compound),-14.3%,3.1%[13.5 µM],-22.2%[11.4 µM],nt,nt,-2.9%
Cc1nc(C)c(C(=O)N/N=C/c2c[nH]c3ccccc23)s1,?,?,-3.2%,-87.0*,1.2,10.0%[38.3 µM]
Cc1cc(C)c(NC(=O)CSc2nc3ccc(N4C(=O)c5ccccc5C4=O)cc3s2)c(C)c1,nt,-6.5%,nt,nt,nt,-9.6%
Cc1nnc(SC/C=C/c2ccccc2)n(N)c1=O,nt,1.0%,nt,nt,nt,-4.6%
O=C(c1ccc(C(F)(F)F)cc1)N1CCC(=O)N(C(COCc2ccc(C(F)(F)F)cc2)Cc2ccccc2)CC1 (stereo not given),?,-5.2%,-7.4%,25.8,nt,4.0%
O=C(CSC1=NCCS1)Nc1ccccc1F,28.2µM*,8.91µM*,0.2%,?,0.4,-13.8%[38.3 µM]
COc1ccccc1-c1noc(-c2ccccc2C(=O)Nc2cccnc2)n1,-1.2%,?,1.5%,14.4,10.2,23.3%[38.3 µM]
CCOC(=O)c1ccc(N2C(=O)CC(SCC(=O)Nc3ccc(S(N)(=O)=O)cc3)C2=O)cc1 (stereo not given),nt,1.58µM*,nt,nt,nt,-4.7%
CC(C)c1ccc(Nc2c(-c3ccsc3)nc3ccc(Cl)cn23)cc1,nt,nt,nt,nt,6.4,nt
COc1cccc(C2=NOC(C(=O)NCc3ccc(F)cc3)C2)c1 (stereo not given),-0.3%,11.5%,-6.8%,26.9,4.8,1.6%[38.3 µM]
Cc1coc(C)c1C(=O)CC1(O)C(=O)N(CCc2ccccc2)c2ccccc21 (stereo not given),?,4.47µM*,-14.2%,22.1,10.8,33.7%[38.3 µM]
CCN1C(=O)c2cccc3c(S(=O)(=O)Nc4nc(C)cs4)ccc1c23,-21.2%,3.55µM*,-11.5%,?,7.6,-0.5%[38.3 µM]
CC1(C)CC(=O)c2sc(NC(=O)C3CC3)nc2C1,-25.6%,11.2µM*,3.9%,26.7,-10.2,-21.4%[38.3 µM]
CN1C(=O)Cn2c1nc1ccccc12,-17.9%,-2.2%,1.2%,23.1,6.6,-10.7%[38.3 µM]
CC(C)=CCC/C(C)=C/COc1ccc2ccc(=O)oc2c1,?,?,-2.0%[0.00818 µM],nt,nt,-3.4%
CCc1cc(C(=O)N2CCCC(CNS(=O)(=O)c3cccs3)C2)n(C)n1 (stereo not given),nt,5.01µM*,nt,nt,nt,2.3%
O=C(Nc1ccc(Nc2ccncc2)cc1)c1ccc(Nc2ccnc3ccc([N+](=O)[O-])cc23)cc1[N+](=O)[O-],nt,31.3%,nt,nt,nt,nt
CCCNC(=O)c1c(NC(=O)c2ccccc2)sc2c1CCC(C(C)(C)C)C2 (stereo not given),nt,nt,nt,nt,0.2,nt
COc1ccccc1C1C2CCCCC2(O)CCN1CC(=O)Nc1ccccc1 (stereo not given),-6.0%,?,-7.9%,-103.7*,27.6,4.1%[38.3 µM]
Cc1ccc(NS(=O)(=O)c2cc(C(=O)O)ccc2Cl)c(C)c1,-9.3%,-3.8%,0.5%,216.4,2.8,-4.3%
O=S(=O)(Nc1nc2ccccc2nc1N1CCc2ccccc2C1)c1ccc(Br)cc1,-23.1%,?,1.2%,0.3,nt,10.2%
COc1cccc(C2=CC(c3ccccc3)n3ncnc3N2)c1 (stereo not given),?,?,-9.3%,37.7,-2.7,?
CCCCCCCC/C=C\CCCCCCCC(=O)N[C@@H](CO)Cc1ccc(O)cc1,-8.1%,-3.9%,-8.7%,nt,0.0,5.3%
CCCCN(C(=O)CCC(=O)O)C1CC(=O)N(c2ccc(OCCC)cc2)C1=O (stereo not given),-12.0%,13.1%,-0.1%,-7.1,7.0,21.8%[38.3 µM]
CCS(=O)(=O)c1nn2c(N)c(/C=C3/C=CC(=O)C(OC)=C3)c(=O)nc2s1,?,-9.2%,-4.8%,-116.4*,nt,14.0%
SMILES,HPGD block,ALDH1A1 inh,ALOX12 inhib,PNC assembly inh,IMPase cell inh,IMPase Li cell
O=C(CN1CCNCC1)Nc1ccccc1Cl,-1.8%,-5.3%,-3.0%,-27.1,0.0,16.7%[38.3 µM]
O=C(N1CCCCC1)N1CCN(c2ccc(Cl)cc2)CC1,?,7.94µM*,2.5%,12.7,2.6,14.4%[38.3 µM]
CC(C)NC(=O)/C(C#N)=C/c1cccc(NC(=O)c2ccccc2Cl)c1,-22.5%,14.1µM*,-4.5%,32.4,nt,3.6%
COc1ccc(-c2nnc3ccc(SCC(=O)NCc4ccco4)nn23)cc1OC,14.1µM*,-50.0%,11.1%,-5.4,4.6,9.3%[38.3 µM]
O=C(NC1CC2CCC(C1)N2Cc1nnnn1Cc1ccco1)NC12CC3CC(CC(C3)C1)C2 (stereo not given),21.0%,7.94µM*,-4.5%,-23.1,-1.5,21.5%[38.3 µM]
O=c1oc2cc(N=Cc3ccc4c(c3)OCO4)ccc2c2ccccc12,-13.9%,?,-3.5%[11.4 µM],nt,nt,-16.2%
O=C1C2CC=C(Cl)CC2C(=O)N1CC1Cc2ccccc2CO1 (stereo not given),22.4µM*,22.4µM*,-21.4%,-6.5,-9.2,10.4%[38.3 µM]
c1ccc(-n2nnnc2SCc2cn3ccccc3n2)cc1,-7.0%,3.98µM*,5.7%,34.0,-9.8,16.4%[38.3 µM]
CCN(CC)S(=O)(=O)c1ccc(C(=O)Nc2ccc3c(c2)OCCO3)cc1,-10.3%,12.6µM*,-5.1%,32.7,3.2,11.6%[38.3 µM]
Cn1c(=O)[nH]c(=O)c2c1nc(CN1CCN(c3ccc(F)cc3)CC1)n2CCCc1ccccc1,-8.5%,3.1%,8.1%,130.6,-5.0,-11.7%[38.3 µM]
C=CCNC(=O)CCCc1ccccc1,-20.7%,9.2%,-0.2%,27.1,-6.1,-8.4%[38.3 µM]
CCOc1ccc(NS(=O)(=O)c2cc(NC(=O)CCC(=O)c3cccs3)ccc2Cl)cc1,nt,-7.8%,nt,nt,nt,5.8%
CN(C)CCNC(=O)c1cc(Br)ccc1Cl,-4.3%,8.1%,1.2%,1.2,4.0,12.7%[38.3 µM]
NCCc1nc(-c2nc(C(=O)O)cs2)cs1,-6.4%,8.0%[13.5 µM],0.9%[11.4 µM],nt,nt,-6.2%
COCCNC(=O)c1onc(CSc2ccc(C(C)C)cc2)c1C(=O)O,15.8µM*,0.4%,6.2%,20.6,13.3,-4.9%[38.3 µM]
CCNc1ncc2nc(-c3cccs3)c(=O)n(-c3ccc(OC)cc3)c2n1,-12.5%,?,2.8%,nt,nt,-2.9%
Cc1cccc(NC(=O)c2cc3c([nH]c4ccccc43)c(C)n2)c1C,-22.6%,2.8%,4.2%,21.0,3.0,-1.8%
CCN(CC)c1cccc(OC2=NS(=O)(=O)c3ccccc32)c1,nt,22.4µM*,1.6%,-23.7,9.4,nt
CCN1C(=O)c2cccc3c(S(=O)(=O)NCc4cccnc4)ccc1c23,-25.3%,?,7.7%,-1.8,-15.0,1.8%[38.3 µM]
CC(=O)O[C@H]1CC2(C)[C@@H](C[C@@H](O)[C@H]3[C@@]4(C)CC[C@@H](O)[C@@H](C)[C@@H]4CC[C@@]32C)C1=C(CCC=C(C)C)C(=O)O (stereo not given in full),-6.5%,1.1%,nt,nt,nt,11.9%
COc1ccc(CCNc2c([N+](=O)[O-])c(=O)oc3ccccc23)cc1OC,15.8µM*,-0.2%,-3.5%,50.0,4.3,-2.6%[38.3 µM]
Cc1ccc(-c2noc(C3CCN(S(=O)(=O)c4ccc5c(c4)OCCO5)CC3)n2)o1,-2.7%,28.2µM*,-3.4%,-0.6,18.4,2.4%[38.3 µM]
Cc1cnc(CNc2ccnc(-c3ccccc3C)n2)cn1,nt,5.9%,nt,nt,nt,10.6%

# Source: PubChem BioAssay
